Here are results for 7 compounds from PubChem BioAssay (NCI).

Holding throughout (assay): NCI-60 one-dose screen, 48 h (100 = growth as untreated, 0 = no growth, -100 = all killed)
Assay [1] deals with SK-MEL-2 melanoma. Particulars: 10 µM unless noted.
Assay [2] deals with EKVX NSCLC. Particulars: 10 µM unless noted.
Assay [3] concerns SN12C renal. Particulars: 10 µM unless noted.
Assay [4] relates to UO-31 renal. Particulars: 10 µM unless noted.
Assay [5] has as its system TK-10 renal. Particulars: 10 µM unless noted.
Assay [6] relates to ACHN renal. Particulars: 10 µM unless noted.
Assay [7] concerns CAKI-1 renal. Particulars: 10 µM unless noted.
The test system of assay [8] is A498 renal. Particulars: 10 µM unless noted.
Assay [9] deals with CCRF-CEM leukemia. Particulars: 10 µM unless noted.
For assay [10], the system named is MOLT-4 leukemia. Particulars: 10 µM unless noted.
Assay [11] concerns SR leukemia. Particulars: 10 µM unless noted.
The subject of assay [12] is RPMI-8226 leukemia. Particulars: 10 µM unless noted.
Assay [13] relates to OVCAR-8 ovarian. Particulars: 10 µM unless noted.
Assay [14] concerns OVCAR-5 ovarian. Particulars: 10 µM unless noted.
For assay [15], the system named is SK-OV-3 ovarian. Particulars: 10 µM unless noted.
Assay [16] has as its system IGROV1 ovarian. Particulars: 10 µM unless noted.
For assay [17], the system named is OVCAR-3 ovarian. Particulars: 10 µM unless noted.
Assay [18] relates to HS 578T breast. Particulars: 10 µM unless noted.
Assay [19] concerns NCI/ADR-RES ovarian. Particulars: 10 µM unless noted.
The subject of assay [20] is OVCAR-4 ovarian. Particulars: 10 µM.

Molecules are shown by their SMILES. This is part of a sample that, as a whole, favours compounds with a hit. Of some 83,000 tested, about 20% had one in any assay.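 96-well plates, one dose, 48 hours. Percent growth reported; active if below 10.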 Values without a mark were called inactive. Calls of active or inactive are those of the source.

For `C=C(C)[C@@H]1CC[C@]2(C(=O)NCCCCCCN(CCCN)CCCN)CC[C@]3(C)[C@H](CC[C@@H]4[C@@]5(C)CC[C@H](OCCCN)C(C)(C)[C@@H]5CC[C@]43C)[C@@H]12`, the growth in assay [1] is 122% [100 µM]; in assay [2] it was 141% [100 µM]; in [3] it was 81.9% [100 µM]; in assay [4], 53.4% [100 µM]; in assay [5], 119% [100 µM]; in assay [6] it was 75.6% [100 µM]. Further, the growth in [7] was 94.5% [100 µM]; in [8], 130% [100 µM]; in assay [9], 11.8% [100 µM]; in assay [10] it was 10.1% [100 µM]; in assay [11] it was 18.4% [100 µM]; in [12], 29.3% [100 µM]. For the same compound, the growth was -28.3% [100 µM] (active) in assay [13]; 90.5% [100 µM] in assay [14]; 97.9% [100 µM] in assay [15]; 27.3% [100 µM] in assay [16]; 71.8% [100 µM] in assay [17]; 94.9% [100 µM] in assay [18]. Besides, the growth in assay [19] was 86.3% [100 µM].

As to `CC1Cc2c(ncnc2-n2cnc3ccccc32)N(C)c2ccccc21` (stereo not given), the growth in assay [1] is -6.66% (active); in assay [2] it was 48.6%; in assay [3] it was 35.5%; in assay [4], 46.4%; in assay [5], 50%; in [6], 55.7%. Also, the growth was 33.6% in assay [7]; -2.09% (active) in assay [8]; 23.2% in assay [10]; 15.2% in assay [11]; 26.2% in [12]; 44.1% in assay [13]. For the same compound, the growth was 95.2% in [14]; 65.2% in assay [20]; 17.2% in [15]; 62.5% in [16]; 14.7% in assay [17]; 36.6% in assay [18]. The growth in assay [19] was 9.36% (active).

Regarding `CC(C)CCSC1=CC(=O)c2ccccc2C1=O`, the growth in assay [1] was 83.1%; in [2], 81%; in [3] it was 90.2%; in assay [4] it was -63.5% (active); in [5], 103%; in [6] it was 11.2%. Also, the growth is 21.1% in [7]; 98.4% in [8]; 0.242% (active) in [9]; 16% in assay [10]; 6.01% (active) in [11]; -62.3% (active) in [12]. Moreover, the growth in assay [13] is 56.4%; in assay [14], 112%; in assay [15], 104%; in assay [16] it was -35.3% (active); in [17], -57.5% (active); in [18], 74%. The growth in assay [19] is 76.3%.

Regarding `O=C(Oc1ccc(Cl)cc1[N+](=O)[O-])Oc1ccc(Cl)cc1[N+](=O)[O-]`, the growth in assay [1] is 103%; in assay [2], 108%; in assay [3] it was 107%; in assay [4], 88.8%; in [5], 120%; in assay [6], 108%. Moreover, the growth in assay [7] is 104%; in [8], 154%; in assay [9], 102%; in assay [10] it was 97.8%; in assay [11], 82.1%; in [12], 100%. The growth in [13] is 108%; in [14], 108%; in assay [15], 120%; in [17], 119%; in assay [18] it was 104%; in [19], 119%.

With `ClC1=C(Cl)C(Cl)=C(Cl)C1=Cc1ccccc1`, the growth in assay [1] is -28% (active); in [2], -4.72% (active); in [3], -57% (active); in [4], -87.1% (active); in assay [5], -36.3% (active); in assay [6], -35.5% (active). The growth is -37.9% (active) in assay [7]; -74.1% (active) in [8]; 8.52% (active) in assay [9]; 2.93% (active) in [10]; 4.43% (active) in [11]; -22.7% (active) in [12]. Further, the growth is -18.9% (active) in assay [13]; -60.9% (active) in assay [14]; 38.8% in assay [15]; -96.5% (active) in [17]; 6.95% (active) in assay [18]; -26.5% (active) in assay [19].

As to `CCOc1ccc(/C=C(\C#N)c2cc3ccccc3[nH]2)cc1`, the growth in [1] was 36.1%; in [2], 72.5%; in [3] it was 62.7%; in [4], 69.5%; in assay [5] it was 79.3%; in [6], 81.8%. Moreover, the growth is 40.3% in assay [7]; 56.9% in assay [8]; 31.2% in [10]; 18.2% in assay [11]; 79.7% in [12]; 65.4% in assay [13]. The growth in [14] is 76.5%; in assay [20], 82.5%; in assay [15] it was 67.8%; in [16], 56%; in [17] it was 41.9%; in [18], 66.4%. Moreover, the growth in assay [19] was 26.1%.

As to `O=C1Cc2c(sc3c(F)cccc23)C(c2ccccc2[N+](=O)[O-])N1` (stereo not given), the growth in assay [1] was 126%; in assay [2], 85.2%; in [3] it was 99.1%; in [4], 69.6%; in [5] it was 142%; in [6], 101%. In addition, the growth in assay [7] is 75.1%; in [8], 115%; in assay [9] it was 110%; in assay [10], 106%; in [11] it was 99.4%; in [12], 95.4%. In addition, the growth in assay [13] is 107%; in [14], 108%; in [15] it was 93.1%; in assay [16], 63.5%; in assay [17], 97.9%; in assay [19] it was 106%.
